# Several values for one entry are separate records, joined by “and”; a condition that tells them apart may be missing. Identical values can stand only once. Counter-ions that a name gives are not always drawn. ± gives the standard deviation of the averaged measurements. About 15 (2%) of roughly 1,000 compounds showed an effect of 50% or more. The list comes from a sample in which strong results are over-represented; it also holds similar structures and randomly drawn compounds.
# Test system: HFF
# Test: uninfected host cell viability relative to vehicle control; higher = less host cell toxicity
# Settings: 5 µM; 72 h; oxygen 21 %
row,SMILES,uninfected host cell viability
1,NC(N)=Nc1ccc(Cl)cc1 [4-Chlorophenylguanidine hydrochloride],87.3 ± 2.5%
2,CN(C)CCCSC(=N)N [Dimaprit dihydrochloride],95.8 ± 1.1%
3,Cc1cc(C)c(S(=O)(=O)Nc2cccc(C(F)(F)F)c2)c(C)c1,82.4 ± 6.6%
4,N[C@@H](CSS(=O)(=O)O)C(=O)O [S-Sulfo-L-cysteine sodium salt],99.5 ± 1.1%
5,O=C(Nc1cc(C(F)(F)F)cc(C(F)(F)F)c1)c1cc(Cl)ccc1O,46.8 ± 2.5%
6,CC(C)NCC(O)c1ccc2ccccc2c1 (stereo unspecified) [Pronethalol hydrochloride],85.9 ± 2.6%
7,CC[C@@H]1Cn2c(c3nc(-c4ccccc4)nc-3n(C)c2=O)N1,89.2 ± 4.1%
8,CCN(c1ccccc1)c1cc(=NC)n(C)c(C)n1,92.2 ± 1.3%
9,CC(C)c1ccc2c(c1)CC[C@H]1[C@](C)(CN)CCC[C@]21C [Lylamine hydrochloride],87.8 ± 1.4%
10,Cc1ccc(NC2=CC(=O)c3sc(C)nc3C2=O)cc1 [Ryuvidine],16.8 ± 0.66%
11,Clc1cccc(Nc2nnc(-c3ccccc3)c3ccccc23)c1,85.8 ± 0.91%
12,Cn1cc(C2=C(c3cn(CCCSC(=N)N)c4ccccc34)C(=O)NC2=O)c2ccccc21 [Ro 31-8220 mesylate],14.2 ± 0.54%
13,COc1ccc(NC(=O)c2ccc(-c3ccc(-c4noc(C)n4)cc3C)cc2)cc1OCCN(C)C,36.9 ± 27%
14,CCOc1ccc(Nc2nc(-c3c(C)nc4ccccn34)cs2)cc1,73.8 ± 2.5%
15,O=c1[nH]nc(Sc2ncc([N+](=O)[O-])s2)n1-c1ccc2c(c1)OCCO2,99.61 ± 0.28%
16,CNC(=O)[C@H]1O[C@@H](n2cnc3c(NCc4cccc(I)c4)ncnc32)[C@H](O)[C@@H]1O,80.94 ± 0.44%
17,COc1ccc([C@@H]2CNC(=O)C2)cc1OC1CCCC1 [(R)-(-)-Rolipram],82.9 ± 1%
18,CC(Oc1ccc(O)cc1)(P(=O)(O)O)P(=O)(O)O,95.3 ± 1.8%
19,Cc1[nH]c(/C=C2\C(=O)Nc3ccc(S(=O)(=O)Cc4c(Cl)cccc4Cl)cc32)c(C)c1C(=O)N1CCC[C@@H]1CN1CCCC1,89.5 ± 2.3%
20,C=C1C(=O)O[C@@H]2/C=C(\C)CC/C=C(\C)CC[C@@H]12 [Costunolide],114 ± 2.7%
21,CC[C@]1(O)C[C@H]2CN(CCc3c([nH]c4ccccc34)[C@@](C(=O)OC)(c3cc4c(cc3OC)N(C=O)[C@H]3[C@@](O)(C(=O)OC)[C@H](OC(C)=O)[C@]5(CC)C=CCN6CC[C@]43[C@@H]65)C2)C1 [Vincristine sulfate],68 ± 2.9%
22,N[C@@H](Cc1cc(CP(=O)(O)O)cc(-c2ccccc2Cl)c1)C(=O)O,88.9 ± 6%
23,O=C(NC(NC(=S)Nc1ccc(F)c([N+](=O)[O-])c1)C(Cl)(Cl)Cl)C(c1ccccc1)c1ccccc1 (stereo unspecified),86.1 ± 11%

row,SMILES,uninfected host cell viability
1,CN(CC[C@@H](Oc1ccc(-c2ccccc2)cc1)c1ccc(F)cc1)CC(=O)O [ALX 5407 hydrochloride],89.7 ± 7.4%
2,O=c1ncccn1[C@@H]1O[C@H](CO)[C@@H](O)[C@H]1O [Zebularine],90.802 ± 0.032%
3,CCOCC(O)COc1ccc(NC(=O)CC[S+](C)C)cc1 (stereo unspecified) [Suplatast tosylate],97.7 ± 1.6%
4,Cc1nn(C)c2nc(NNC(=O)Nc3cc(Cl)nc(Cl)c3)cc(C(C)C)c12,89.2 ± 3.1%
5,C[C@H](NC(=O)c1sccc1OCc1ccc(Cl)cc1)c1ccccc1,115 ± 1.5%
6,CCCCNC(=O)[C@@H]1Cc2ccccc2N1C(=O)[C@@H](N)CC [Butabindide oxalate],88.3 ± 5.3%
7,O=C(O)CC/C=C\C[C@H]1CO[C@@H](c2ccccc2Cl)O[C@H]1c1ccccc1O,98.6 ± 1.1%
8,Cc1ccccc1C(=O)c1ccc(Nc2ccc(Br)cc2N)cc1Cl,84 ± 2.2%
9,OC1CCC(Nc2nc(-c3ccccc3)nc3[nH]ccc23)CC1 (stereo unspecified),85.37 ± 0.31%
10,O=C(/C=C/c1ccccc1)NC(NC(=S)Nc1cccc2cccnc12)C(Cl)(Cl)Cl (stereo not drawn) [Salubrinal],84.55 ± 0.26%
11,Nc1nc(-c2ccc(Cl)c(Cl)c2)c(-c2ccncc2)s1 [CGH 2466 dihydrochloride],87.4 ± 1.5%
12,N[C@@H](C(=O)O)c1ccc(C(=O)O)c(C(=O)O)c1,89 ± 7.8%
13,CCCCC[C@H](O)/C=C/[C@H]1[C@H](O)CC(=O)[C@@H]1C/C=C\CCCC(=O)O [Prostaglandin E2],95.2 ± 2.4%
14,CN1Cc2c(C(=O)OC(C)(C)C)ncn2-c2ccsc2C1=O,97.9 ± 4.9%
15,OC[C@H]1NC[C@@H](O)[C@@H](O)[C@@H]1O [1-Deoxymannojirimycin hydrochloride],86.61 ± 0.073%
16,COc1cc2c(Nc3ccc(NC(=O)c4ccccc4)cc3)ncnc2cc1OCCCN1CCOCC1,64.74 ± 0.56%
17,CC(C1=C(CCN(C)C)Cc2ccccc21)c1ccccn1 (stereo in doubt) [(S)-(+)-Dimethindene maleate],94.3 ± 0.97%
18,FC(F)(F)c1cccc(-c2noc(-c3cc(-c4ccccc4)c(C(F)(F)F)s3)n2)c1,90.4 ± 2.4%
19,O=c1cc(N2CCNCC2)oc2c(-c3ccccc3)cccc12,87.4 ± 1.8%
20,O=C1NC(=O)c2cc(Nc3ccccc3)c(Nc3ccccc3)cc21,93.23 ± 0.27%
21,COc1cc(CNC(=O)CCCC/C=C/C(C)C)ccc1O [(E)-Capsaicin],88.13 ± 0.59%
22,OC(CN1CCC(Cc2ccc(F)cc2)CC1)c1ccc(Cl)cc1 (stereo unspecified) [Eliprodil],88.9 ± 1.1%
23,CC[C@H](CO)Nc1nc(Nc2cccc(-c3ccccn3)c2)c2ncn(C(C)C)c2n1 [(R)-DRF053 dihydrochloride],84.1 ± 1.9%

row,SMILES,uninfected host cell viability
1,CCCCCCCCc1ccc(-c2ccc(C(=O)O)cc2)cc1,85.5 ± 5%
2,CC(=O)OCCNC(=O)c1cccnc1 [N-[2-(Acetoxy)ethyl]-3-pyridinecarboxamide],82.8 ± 3.4%
3,N#Cc1ccccc1OCC(O)CNCCNC(=O)Nc1ccccc1 (stereo unspecified),86.9 ± 1.3%
4,N[C@@H](CC(=O)Nc1ccc(Oc2cc(F)c(F)cc2Br)cc1)C(=O)O,95 ± 0.96%
5,C[S+]([O-])c1ccc(-c2nc(-c3ccc(F)cc3)c(-c3ccncc3)[nH]2)cc1 (stereo unspecified),89.4% and 88.6%
6,CCCCCCCCCCCCCCCC(=O)C(F)(F)F,91.66 ± 0.55%
7,OC(CCCN1CCN(c2ncc(F)cn2)CC1)c1ccc(F)cc1 (stereo unspecified),110 ± 17%
8,NC(=O)N1c2ccccc2CC(O)c2ccccc21 (stereo unspecified) [Licarbazepine],86.1 ± 1.1%
9,Cc1oncc1C(=O)Nc1ccc(C(F)(F)F)cc1 [Leflunomide],93.41 ± 0.27%
10,CCS(=O)(=O)N1CCC[C@@H]2CN3CCc4cc(OC)ccc4[C@@H]3C[C@@H]21,85.4 ± 2.9%
11,Nc1ncnc2n[nH]c(Nc3ccc(F)cc3)c12,80.93 ± 0.35%
12,CN1CC(=O)N=C1NC(=O)Nc1cccc(Cl)c1 [Fenobam],80.93 ± 0.68%
13,COc1ccc(-c2nc(C(=O)N3CCN(C)CC3)sc2-c2ccc(OC)cc2)cc1,81.4 ± 4.7%
14,CC#CCOC(=O)C1=CCCN(C)C1 [Arecaidine but-2-ynyl ester tosylate],88 ± 1.3%
15,CN(CCOc1ccc(-c2ccc3c(c2)OCO3)cc1C(C)(C)C)CC(=O)O,89.62 ± 0.17%
16,O=C(Nc1ccccc1)N[C@@H]1C[C@@H](C(=O)O)Nc2cc(Cl)cc(Cl)c21,87.6 ± 1.1%
17,COc1ccc(NC(=O)c2ccc(-c3ccc(-c4noc(C)n4)cc3C)cc2)cc1N1CCN(C)CC1,70.2 ± 7.3%
18,N=C(CC(O)COc1ccccc1-c1ccccc1)N1CCCCC1 (stereo unspecified),89.4 ± 2.9%
19,O=S(=O)(c1cccc2cnccc12)N1CCCNCC1 [Fasudil hydrochloride],90.57 ± 0.53%
20,O=c1cc(N2CCOCC2)oc2c1ccc1ccccc12,82.9 ± 0.9%
21,c1ccc(C(O[C@@H]2CCCN(CCc3ccc4c(c3)OCO4)C2)c2ccccc2)cc1 [Zamifenacin fumarate],90.5 ± 1%
22,OC(c1ccccc1)C1CCN(CCc2ccccc2)CC1 (stereo unspecified),101 ± 7.3%
23,O=C(O)c1c(Sc2ccccc2)c2cc(Cl)ccc2n1Cc1ccc(Cl)cc1,93.9 ± 8.2%

row,SMILES,uninfected host cell viability
1,COc1ccc(-n2[nH]c3c4c(ncc3c2=O)CCCCC4)cc1,92.03 ± 0.15%
2,CNC(=O)[C@@H](Cc1ccccc1)N(C)C(=O)[C@@H](Cc1ccc2ccccc2c1)N(C)C(=O)/C=C/CC(C)(C)N [Tabimorelin],79.1 ± 1.2%
3,O=C(NCCCN1CCCCCC1)C(c1ccccc1)C1CCCCC1 (stereo unspecified),88.8 ± 4.6%
4,c1ccc(N2CCN(CCCOc3ccc4c(c3)OCO4)CC2)cc1 [BP 554 maleate],90.9 ± 6.9%
5,NC(=O)c1ccc(-c2nc(-c3ccccn3)c(-c3ccc4c(c3)OCO4)[nH]2)cc1,92.28 ± 0.26%
6,N[C@@H](Cn1ccc(=O)n(Cc2ccccc2C(=O)O)c1=O)C(=O)O,84.8% and 85.7%
7,O=C(O)COc1cccc(-c2ocnc2-c2nc(-c3ccccc3)c(-c3ccccc3)o2)c1,105 ± 3.5%
8,O=C(/C=C/c1ccc(O)c(O)c1)O[C@H](Cc1ccc(O)c(O)c1)C(=O)O [Rosmarinic acid],80.3 ± 1%
9,CC1=C(C(=O)OCCN(Cc2ccccc2)c2ccccc2)C(c2cccc([N+](=O)[O-])c2)C(P2(=O)OCC(C)(C)CO2)=C(C)N1 (stereo unspecified) [Efonidipine hydrochloride monoethanolate],98.4 ± 7.4%
10,COc1ccc(OC)c2c(=S)c3ccccc3[nH]c12,76.9 ± 3.1%
11,O=C(O)c1ccc(C=C2SC(=S)N(c3cccc(C(F)(F)F)c3)C2=O)cc1,87.8 ± 0.91%
12,CCOC(=O)c1c(C)[nH]c2ccc3c(c12)CN1CCc2cc(OC)ccc2C1O3 (stereo unspecified),96.1 ± 2.8%
13,O=C(c1ccc(F)cc1)C1CCN(CCn2c(=S)[nH]c3ccccc3c2=O)CC1 [Altanserin hydrochloride],83.2 ± 2.8%
14,CCCn1c(=O)[nH]c2nc(-c3ccc(S(=O)(=O)O)cc3)[nH]c2c1=O,86.34 ± 0.58%
15,Cc1ccc2c(c1)c1c3n2CCNC3CCC1 (stereo unspecified) [Pirlindole mesylate],88 ± 6.3%
16,COc1cc(C[C@H]2C(=O)OC[C@@H]2Cc2ccc(OC)c(OC)c2)ccc1O [Arctigenin],90 ± 1.6%
17,NC(C(=O)O)c1ccc(C(=O)O)c(C(=O)O)c1 (stereo unspecified),83.7 ± 3.5%
18,CCOC(=O)[C@@H](C)Oc1cccc2c(=O)n(CC(=O)Nc3ccc4c(c3)OCCO4)ccc12,84.7 ± 0.99%
19,CC(C)Oc1cccc(-n2c(CCc3c[nH]c4ccc(Br)cc34)nc3ccccc3c2=O)c1,92.8 ± 5.5%
20,COc1ccccc1C1(O)CCN(CCCn2c3ccccc3c3ccccc32)CC1 [NNC 05-2090 hydrochloride],81.9 ± 1.6%
21,C[C@H](NC[C@H](O)CP(=O)(O)Cc1ccccc1)c1ccc(Cl)c(Cl)c1,87.23 ± 0.39%
22,CN1c2cc3c(cc2N=C(c2ccc(C(=O)O)cc2)c2ccccc21)C(C)(C)CCC3(C)C,100 ± 8.6%

# — the supplement of paper PMC4894684
